RN4220 kill: kills Staphylococcus aureus RN4220; hit rate 0.33% among 330,000; S. aureus RN4220 growth, OD600, 16 h; inhibition, % (concentration not given with the values); in the data active = inhibition above about 85%;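 also: plate controls were untreated cells for no effect and reference antibiotic for full effect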
Mtb hypoxia inh: reduces hypoxia-regulated biosensor signal in M. tuberculosis. M. tuberculosis hypoxia-regulated fluorescent reporter, fluorescence. fluorescence inhibition, % (no concentration beside the values). hit rate 0.1% among 300,000. AID 1159583; in the data active = fluorescence inhibition mostly above about 23%, no sharp cut-off; inactive = mostly below about 17%
ugtP null kill: growth inhibition of S. aureus ugtP deletion strain | S. aureus RN4220 ugtP deletion, OD600 growth, 16 h | hit rate 0.54% among 330,000 | growth inhibition, % (no concentration beside the values); in the data active = growth inhibition above about 68%;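 also: plate controls were untreated wells for no effect and antibiotic for full effect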
Mtb betalactam: beta-lactam sensitization of Mtb H37Rv. M. tuberculosis H37Rv growth with meropenem, percent inhibition. hit rate 0.27% among 330,000. inhibition, % at 25 µM. AID 434955; call rule not given here;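 also: growth measured after seven days incubation then overnight dye step; 0% = bacteria only wells and 100% = bacteria with antibiotic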
* = called active by the depositor; / = not tested or not shown; ! = not active in a repeat. In the library only some 0.61% were active in any assay of this set; here they are far more common.

SMILES	RN4220 kill	Mtb hypoxia inh	ugtP null kill	Mtb betalactam
COc1cccc(-c2nnc(NC(=O)c3cccc(F)c3)o2)c1	98*	-2	98*	97
CCCCCCn1c2c(c(=N)c3c1CCC3)CCC2	3	13	2	-8
O=C(O)c1cccc(-n2sc3ccccc3c2=O)c1	/	/	/	1
COc1ccc(-n2sc3c(c2=S)-c2cc(OC)ccc2NC3(C)C)cc1	-5	/	84*	-1
N#CC(=NNc1ccc([N+](=O)[O-])cc1)C(=N)N1CCCCC1	4	42*	1	/
COCCNC(=O)Cn1nc(C(F)(F)F)c(Br)c1C	4	3	-2	2
COc1cc(C(=O)Sc2ccc(Cl)cc2)cc(OC)c1OC	1	/	93*	85
O=C(Nc1nnc(-c2cccs2)o1)c1cccc(Oc2ccccc2)c1	99*	5	100*	97
CCCS/C(N)=N/N=Cc1cc(C)ccc1O	22	-1	11	/
CCOc1ccc(/C=C2\SC(=S)NC2=O)cc1OC	79	6	88*	28
Clc1nssc1=Nc1ccc(Br)cc1	7	10	12	/
O=[N+]([O-])c1ccc(NN=Cc2cccn2-c2ccccc2)nc1	9	5	-27	/
CCOc1ccc(/C=C/C(=O)c2c(O)c3ccccc3oc2=O)cc1	-5	-1	92*	79
CCn1nc(C(=O)Nc2cccc(S(=O)(=O)N3CCCC3)c2)c2ccccc2c1=O	1	23*	-1	-2
Nc1nc(-c2ccccc2)c(N=Nc2cccc3ccccc23)s1	99*	10	97*	40
O=C(CSc1nccc(-c2cccs2)n1)Nc1cccc(Cl)c1	15	10	14	3
COc1cccc(-c2nnc(NC(=O)c3ccc(Cl)s3)o2)c1	100*	3	100*	95
CCN(CC)CCOc1ccc(C(=C(Cl)c2ccccc2)c2ccccc2)cc1	97*!	/	71	/
O=C(Nn1c(COc2ccccc2)nc2ccccc2c1=O)C(Cl)(Cl)Cl	100*	12	100*	3
O=C(N/N=C/c1c(O)n(C2CCCCC2)c(=S)[nH]c1=O)c1ccccc1	5	-11	-7	19
O=C(NCc1ccco1)c1ccccc1NS(=O)(=O)c1ccc(Cl)s1	64	/	53	-1
Cc1onc(-c2c(Cl)cccc2Cl)c1C(=O)NC1C(=O)N2C1SC(C)(C)C2C(=O)O (configuration not stated)	101*	8	100*	6
COCc1cc(C=NNC(=O)COc2ccccc2)ccc1OC	3	1	2	/
CCOc1ccc(-c2ccc(/C=C3/C(=N)N4C=CSC4=NC3=O)o2)c([N+](=O)[O-])c1	8	1	40	-11
CC1CCCCN1S(=O)(=O)c1ccc(C(=O)Nc2nnc(-c3ccccc3Cl)o2)cc1 (configuration not stated)	98*	-5	98*	92
SMILES	RN4220 kill	Mtb hypoxia inh	ugtP null kill	Mtb betalactam
CC(C)n1cc(C=NNC(=O)c2cc3c(ccc4ccccc43)o2)c2ccccc21	-6	-1	-16	/
CCN(C(=O)COC(=O)c1nc(Cl)ccc1Cl)c1c(N)n(Cc2ccccc2)c(=O)[nH]c1=O	3	30*	-1	/
Cc1ccc(NC(=O)C(OC(=O)c2ccc(NC(N)=O)cc2)c2ccccc2)cc1Cl (configuration not stated)	101*	14	100*	10
Clc1ccc2c(NN=Cc3cccnc3)ccnc2c1	3	-5	9	/
COc1ccc(-c2ccc(C#N)c(SCC(=O)NCCc3ccccc3)n2)cc1OC	2	3	7	3
CC(=O)OCC1=C(C(=O)O)N2C(=O)C(NC(=O)CCn3nc(C)c(Cl)c3C)C2SC1 (configuration not stated)	99*	/	99*	4
CCCN(CCC)S(=O)(=O)c1ccc(C(=O)Nc2nnc(-c3cc(OC)cc(OC)c3)o2)cc1	55	/	21	85
CCC(=O)N1CCN(c2ccc(Cl)cc2NC(=O)c2ccc([N+](=O)[O-])o2)CC1	10	3	20	98
Cn1c(=O)c(C(=O)NNC(=O)c2ccccc2F)c(O)c2ccccc21	15	-23	-9	89
Cc1ccc(C(=O)OCC(=O)NC2CCCC(C)C2C)cc1S(=O)(=O)N1CCCCC1 (configuration not stated)	2	24*	-4	3
Clc1cccc(C=NN2CCN(Cc3ccccc3)CC2)c1	2	8	15	/
Cc1cc(C)c(O)c(CN(C)Cc2cc(Cl)cc(Cl)c2O)c1	100*	2	86*	/
Cc1ccsc1C=NN1CCN(c2ccccn2)CC1	4	16	16	/
O=C(NN=Cc1cc([N+](=O)[O-])ccc1O)c1ccncc1	86*	14	75	/
CN(C)c1ccc(S(=O)(=O)N2CCCCC2)cc1NC(=O)CCNC(=O)c1ccccc1Cl	4	23*	1	/
COC(=O)C1=C(c2cc3ccccc3s2)CC2CCC1N2C(=O)N1CCCC1 (configuration not stated)	10	10	9	/
COc1ccc(Oc2cc(C)c3cccc(C)c3n2)cc1	-6	/	96*	0
C=C(C)C(=O)Nc1cccc(C2=NOC3(C2)CC(C(N)=O)N(C(=O)C2(C)CC2)C3)c1 (configuration not stated)	9	5	-4	/
CCCCOc1ccc(CN2CCCCC2)cc1	6	-5	4	1
CC(=NNC(=O)c1ccccn1)c1ccc(Cl)cc1	-5	-1	2	/
O=C(NN=Cc1ccc(OCc2ccccc2)cc1)c1cc[n+](Cc2ccccc2)cc1	2	2	6	/
CCCCOc1cccc(C=NNC(=O)c2csc(C)c2C)c1	-1	/	17	/
CO/N=C(/C(=O)N[C@@H]1C(=O)N2C(C(=O)O)=CCS[C@H]12)c1cnc(N)s1	/	/	/	80
CC(C)COc1ccc(Cc2cnc(N)nc2N)cc1	16	6	97*	-11
Cc1ccc(C=NN=Cc2ccc(C)s2)s1	11	2	11	/
COCc1c(C(=O)NN=Cc2cccnc2)nnn1-c1nonc1N	1	-5	4	/
CC(O)C1CNC(=O)C(=O)N1CC1(c2ccccc2)CC1 (configuration not stated)	6	10	7	/
O=[N+]([O-])c1ncccc1OCc1ccc(-c2ccccc2)cc1	-1	-13	89*	34
Cc1cc2n(n1)C(c1c[nH]c3ccccc13)Nc1ccccc1-2 (configuration not stated)	99*	-2	99*	88
COc1ccc(C(OC)[C@@]2(Cc3ccc(O)cc3)N=C(N)N(C)C2=O)cc1 (some centres not stated)	7	9	1	/
